Source: PubChem BioAssay
FH mod = Identification of activators of human fumarate hydratase by quantitative high-throughput screening; FH coupled MDH/diaphorase resazurin fluorescence, 15 min; Potency, µM (top dose mostly 79.9 µM), for the others: at the highest dose activity change, negative = inhibition, hits mostly inhibitors; 54,000 compounds, 0.22% hits; AID 1347055, 2019; note: potency is the fitted concentration of half-maximal effect; % is set by controls: 0 for no effect and ±100 for the full control effect; the screen sought activators but most active calls are inhibition curves; nearly all actives have a fitted effect of over 45% in size
HTT prom inh = inhibitors of huntingtin promoter activity; HEK293 HTT promoter firefly luciferase reporter, 24 h; Potency, µM (series often up to 57.5 µM), without a hit: at the top dose activity change, negative = inhibition, hits mostly inhibitors; 48,000 compounds, 0.93% hits; note: potency is the fitted concentration of half-maximal effect; nearly all actives have a fitted effect of over 50% in size
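Firefly luciferase readout (Dual-Glo, 10 min RT) after 24 h, 37 °C compound exposure (final up to 57.5 uM) of HEK293 reporter cells cultured 24 h beforehand; PTC124 at 50 uM final as control inhibitor; activity scaled vehicle 0%, zero RLU -100%.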
NTMT1 inh = NTMT1 methyltransferase inhibition; Potency, µM (highest dose often 114 µM), inactives show top-dose activity change, negative = inhibition, most hits filed as inhibitors; 59,000 compounds, 2.5% hits; AID 1645870; NTMT1 MTase-Glo SAH luminescence, purified enzyme;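 note: potency is the fitted concentration of half-maximal effect; plate controls were DMSO vehicle for no effect and no enzyme for full effect; nearly all actives have a fitted effect of over 65% in size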
Target sequence (Q9BV86 whole entry, looked up): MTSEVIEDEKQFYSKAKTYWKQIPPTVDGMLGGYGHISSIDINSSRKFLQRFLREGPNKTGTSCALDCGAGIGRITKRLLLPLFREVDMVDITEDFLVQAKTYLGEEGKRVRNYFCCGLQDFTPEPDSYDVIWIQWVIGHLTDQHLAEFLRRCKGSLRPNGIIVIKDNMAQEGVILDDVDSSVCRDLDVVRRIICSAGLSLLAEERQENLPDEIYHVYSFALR
GALC G270D act = enhancers of human galactocerebrosidase G270D mutant activity in cells. Potency, µM (series often up to 57.5 µM), hits mostly activators. 45,000 compounds, 0.1% hits. AID 1159614. P54803. 145M-Twi-hGALC-G270D cells (Twitcher mouse brain line with human GALC G270D), HMU-beta-Gal fluorescence, 48 h; note: potency is the fitted concentration of half-maximal effect; 0% is about no effect; nearly all actives have a fitted effect of over 65% in size
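Brain-derived Twitcher mouse 145M-Twi cells stably expressing human GALC-G270D or wild-type GALC, treated live, then residual GALC activity read by fluorescence of HMU-b-Gal substrate (0.1 mM final) in citrate-phosphate buffer pH 5.2 with sodium taurocholate. Signal increase indicates enhancement.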
DRV1 agonist = GPR32 (DRV1) agonism, beta-arrestin recruitment; O75388; CHO-K1 GPR32 beta-arrestin PathHunter luminescence, 90 min; zero percent set by DMSO-only wells; activation, % at 76.9 µM; 48,000 compounds, 2.5% hits;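 active = activation of at least 60% and not above a set upper limit, about 1 call in 100 departs from these limits; inconclusive = activation of 40% to 60%, or above that upper limit; inactive = activation under 40%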; note: 0% is about no effect
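Luminescent readout of beta-Gal complementation quantifies ligand-induced beta-arrestin association with GPR32 in CHO-K1 cells; 90 min compound incubation at 37 °C, detection 1 h at room temperature.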
HTT-AS act = activators of huntingtin-antisense promoter activity | HEK293 HTT-AS promoter firefly luciferase reporter, 24 h; response scale: percent change from vehicle, -100% = no light | 48,000 compounds, 0.24% hits | Potency, µM (top dose mostly 57.5 µM), without a hit: top-dose activity change, positive = activation, hits mostly activators; note: potency is the fitted concentration of half-maximal effect; nearly all actives have a fitted effect of over 55% in size
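Firefly luciferase signal from promoter-reporter HEK293 cells was scaled between vehicle (0%) and zero RLU (-100%). Compounds were tested at final concentrations of up to 57.5 uM over 24 h at 37 degrees C. PTC124 at 50 uM final served as control inhibitor.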
Starred values were filed as active, the others as inactive; i = inactive; ? = inconclusive; · = no result shown; ! = not active in a repeat; [ ] = dose if it differs, or a comment. This is a sample that favours compounds with a hit; in the whole collection about 4.7% have one here. Unless noted, calls come from the whole dose curve; as a rule, active = well fitted curve in the direction sought with a large enough effect; inconclusive = small, poorly fitted or top-dose-only effect, or another doubt; inactive = no such curve, though single readings can be large; an effect the other way counts as inactive or inconclusive.

SMILES	FH mod	HTT prom inh	NTMT1 inh	GALC G270D act	DRV1 agonist	HTT-AS act
COc1ccc(-c2cc(=O)c3c(O)cc(O)cc3o2)cc1O	24µM*	2%	?	·	·	15%
O=c1onc2n1-c1cc(Br)ccc1OC2	?	·	·	·	65*	·
O=C(Nc1nc2c(F)cccc2s1)c1ccc(S(=O)(=O)N2CCCc3ccccc32)cc1	4%	1%	-5%	i	-6	-9%
CCOc1ccc(CNC(=O)c2ccc(Sc3ccc(Cl)cc3)c(NC(C)=O)c2)cc1OC	?	?	89µM*	i	-12	-34%
NCc1ccc(OCCCc2sc(-c3ccc4c(c3)/C(=N/Nc3nc5ccccc5s3)CCC4)nc2C(=O)O)cc1	14%	·	40µM*!	·	·	·
O=C(CC1C(=O)Nc2ccccc21)OC[C@H]1O[C@@H](OCCc2ccc(O)cc2)[C@H](O)[C@@H](O)[C@@H]1O (stereo not given in full)	0%[53.3 µM]	·	-19%[29.8 µM]	·	·	·
CCS(=O)(=O)c1ncc(N(Cc2ccccc2)Cc2ccco2)c(C(=O)Nc2cccc(Cl)c2C)n1	-18%	?	1%	i	-14	-24%
O=C(CCCn1c(=O)[nH]c2ccsc2c1=O)N1CCN(c2cccc(C(F)(F)F)c2)CC1	-16%	?	-8%	i	92*	-25%
O=C(O)C(O)Cc1ccc(O)c(O)c1 (stereo not given)	-12%[53.3 µM]	7%	89µM*!	·	·	-7%
CC(=O)c1ccc(NC(=O)c2ccc(-c3nc(CSc4ccccc4)c(C)o3)cc2)cc1	6%	?	-3%	i	-9	-31%
COc1ccccc1N(CC(=O)Nc1cc(C)cc(C)c1)S(C)(=O)=O	3%	-1%	-6%	i	5	-15%
Cc1ccc(-c2ccc(=O)n(CC(=O)NCc3ncc[nH]3)n2)cc1	·	·	16%	·	·	·
CCOC(=O)c1cnn(-c2ccc(C(=O)Nc3ccc(C(C)=O)cc3)cc2)c1N	?	-7%	5%	i	0	-7%
NC(=O)c1ccccc1Nc1ccnc(Nc2cccc(O)c2)n1	-10%	·	?	·	·	·
CC1CCCC(O)CCC/C=C/c2cc(OS(=O)(=O)O)cc(O)c2C(=O)O1 (stereo not given)	-1%[53.3 µM]	·	13µM*	·	·	·
COc1ccc(C2CC(=O)N3CN(C4CCCCC4)CSC3=C2C#N)c(OC)c1 (stereo not given)	-20%	-10%	16µM*	i	40	6%
Cc1ccc(C2NC(=O)c3n[nH]c(-c4cccs4)c32)cc1 (stereo not given)	-7%	-16%	-19%	i	120*	-19%
COCCCc1sc(-c2ccccc2)nc1C(=O)Nc1ccccc1-c1nc2cc(CN3CCCC3)cnc2s1	-16%[53.3 µM]	·	1%[29.8 µM]	·	·	·
O=C(Nc1ccc2oc(-c3cccnc3)nc2c1)c1ccc(-c2ccc(OC(F)(F)F)cc2)o1	-4%	-21%	50µM*	i	30	-11%
COc1ccc(C)c2sc(NC(=O)c3ccncc3)nc12	-5%	·	?	·	·	·
CCOc1ncc(S(=O)(=O)N2CCN(CC)CC2)cc1-c1nc2c(CC)n(CCOC)nc2c(=O)[nH]1	-2%	·	3%[57.5 µM]	·	·	·
Clc1ccc(CSc2nc3ncc(Br)cc3[nH]2)cc1Cl	·	·	8%	·	·	·
CC(C)c1onc(-c2c(Cl)cccc2Cl)c1COc1ccc(C=Cc2cccc(C(=O)O)c2)c(Cl)c1	?	23%	17µM*	·	·	?
Cc1ccc(CN2CCC(CNc3ncnc4onc(-c5ccc(F)cc5)c34)CC2)cc1	-20%	-21%	79µM*	i	32	-19%
CCOC(=O)C1=C(C)NC(C)=C(C(=O)OC)C1c1cccc([N+](=O)[O-])c1 (stereo not given)	-28%[53.3 µM]	-14%	-3%[57.5 µM]	i	-28	-23%
Nc1nc(Nc2ccc3c(c2)CCC(N2CCCC2)CC3)nn1-c1cc2c(nn1)-c1ccccc1CCC2 (stereo not given)	-11%	·	40µM*	·	·	·
